“And” between values parts separate entries of the source, which are not always exact repeats. Identical values can stand only once. Inconclusive results are not listed. The source holds several records for some structures; these can differ, active in one and inactive in another. The source made the active and inactive calls. Unless noted, calls come from the whole dose curve; as a rule, active = well fitted curve in the direction sought with a large enough effect in the repeat runs; inconclusive = weak or mixed curves; inactive = no such curve, though single readings can be large; an effect the other way counts as inactive or inconclusive.
How the values were obtained:
[1] = qHTS assay to identify small molecule antagonists of the estrogen receptor alpha (ER-alpha) signaling pathway using the BG1 cell line in the presence of 0.1 nM 17-beta-estradiol - cell viability counter screen (AID 1259241); note: nearly all actives have a fitted effect of over 40% in size
Outline: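 Measures cytotoxicity alongside the ER-alpha antagonist readout: VM7Luc4E2 cells, charcoal-stripped serum, 0.1 nM 17beta-estradiol final, 22 hr compound incubation at 37C, CellTiter-Fluor fluorescence.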

[2] = qHTS assay to identify small molecule antagonists of the androgen receptor (AR) signaling pathway using the MDA cell line in the presence of 0.5 nM R1881 - cell viability counter screen (AID 1259242); note: nearly all actives have a fitted effect of over 45% in size
Outline: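 Counter screen for cytotoxicity run in the same wells as the AR antagonist reporter screen: MDA-kb2 cells were treated 16 hr with test compounds and 0.5 nM R1881, then live-cell protease activity was measured by fluorescence.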

[3] = biological target: Estrogen receptor (Homo sapiens) (UniProt P03372); experiment: qHTS assay to identify small molecule antagonists of the estrogen receptor alpha (ER-alpha) signaling pathway using the BG1 cell line in the presence of 0.1 nM 17-beta-estradiol (AID 1259244); note: nearly all actives have a fitted effect of over 50% in size
Outline: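 Cells: VM7Luc4E2, endogenous ER-alpha, 4x ERE-luc stable. Pre-culture 5 d, phenol red-free, charcoal-stripped FBS. Plated 24 h, compound + E2 0.1 nM final, 22 h 37C/5% CO2. Readout ONE-Glo luminescence.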

[4] = qHTS assay to identify small molecule HDAC inhibitors (AID 1259364); note: nearly all actives have a fitted effect of over 45% in size; note: potency is the fitted concentration of half-maximal effect
Outline: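 Luminescence from a cell-permeant luminogenic class I/II HDAC substrate reports endogenous deacetylase activity in intact HCT-116 cells treated with compounds for 2 h.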

[5] = qHTS assay to identify small molecule HDAC inhibitors - cell viability counter screen (AID 1259365); note: series mostly up to about 92 µM; nearly all actives have a fitted effect of over 50% in size
Outline: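 Following a 2hr exposure of overnight-plated wild-type HCT-116 cells to DMSO-delivered compounds, CellTiter-Glo was added and luminescence recorded after 30min at room temperature.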

[6] = qHTS assay to identify small molecule agonists of the sonic hedgehog signaling (Shh) pathway - cell viability counter screen (AID 1259366); note: nearly all actives have a fitted effect of over 50% in size; note: potency is the fitted concentration of half-maximal effect
Outline: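 After a 4hr attachment at 37C, NIH/3T3 cells bearing an integrated Gli1-driven luciferase reporter were dosed with compounds. Treatment lasted 24hr, with the final hour including CellTiter-Fluor for a fluorescence viability measurement.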

[7] = qHTS assay to identify small molecule antagonists of the sonic hedgehog signaling (Shh) pathway - cell viability counter screen (AID 1259367); note: nearly all actives have a fitted effect of over 55% in size; note: potency is the fitted concentration of half-maximal effect
Outline: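 Cells: 3T3 Gli1-Luc, 2,000/well, 4 hr pre-incubation. Compounds in DMSO, then conditioned medium. Incubation 24 hr, 37C, 5% CO2. CellTiter-Fluor at 23 hr, 1 hr, fluorescence.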

[8] = qHTS assay to identify small molecule agonists of the sonic hedgehog signaling (Shh) pathway (AID 1259368; calls by dose curve;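 note: NIH/3T3-derived 3T3Gli1-Luc cells carrying a stable Gli1-driven firefly luciferase reporter; series mostly up to about 92 µM; nearly all actives have a fitted effect of over 15% in size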)
Outline: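 3T3Gli1-Luc (NIH/3T3 clone, stable Gli1-Luc); 4 hr pre-incubation, then cpd in DMSO 24 hr, 37 C/5% CO2; luciferase reagent 30 min RT; luminescence.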

[9] = qHTS assay to identify small molecule antagonists of the sonic hedgehog signaling (Shh) pathway (AID 1259369; calls by dose curve; note: nearly all actives have a fitted effect of over 45% in size; note: potency is the fitted concentration of half-maximal effect)
Outline: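 3T3Gli1-Luc, conditioned-medium-stimulated, 24hr cpd, 37C/5% CO2; Gli1-driven firefly Luc luminescence after 30min RT with luciferase reagent. Cells plated 4hr before cpd.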

[10] = biological target: Estrogen receptor beta (Homo sapiens) (UniProt Q92731); experiment: qHTS assay to identify small molecule agonists of the estrogen receptor beta (ER-beta) signaling pathway (AID 1259377; active = well fitted activation curve with a large enough effect in the signal ratio in the repeat runs, not every such curve was filed as active; the % refers to the signal ratio; note: potency is the fitted concentration of half-maximal effect)
Outline: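 In HEK293T cells bearing a UAS-beta-lactamase reporter under ER-beta control, DMSO-delivered compounds were incubated for 16 hr at 37C. Activity was detected as fluorescence 2 hours after LiveBLAzer B/G FRET substrate addition.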

[11] = biological target: Estrogen receptor beta (Homo sapiens) (UniProt Q92731); experiment: qHTS assay to identify small molecule antagonists of the estrogen receptor beta (ER-beta) signaling pathway (AID 1259378; active = well fitted inhibition curve with a large enough effect in the signal ratio in the repeat runs, not every such curve was filed as active; the % refers to the signal ratio)
Outline: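 Antagonist mode: compounds added to beta-lactamase reporter HEK293T ER-beta-UAS cells stimulated with E2 (1nM final), 16 hr at 37C. LiveBLAzer B/G FRET substrate, 2 hours room temperature, fluorescence read-out.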

[12] = qHTS assay to identify small molecule agonists of the androgen receptor (AR) signaling pathway in the presence of an antagonist - cell viability counter screen (AID 1259379);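 note: MDA-kb2 human breast cancer cells carrying an MMTV luciferase reporter; series mostly up to about 92 µM; nearly all actives have a fitted effect of over 25% in size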
Outline: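 Cells: MDA-kb2 (MMTV-luc, AR and GR elements), 3,000/well, 5 hr settle. Added: nilutamide 3.0uM final, then compounds (15 conc.). Incubation: 16 hr, 37C, no CO2. Read-out: CellTiter-Fluor, 1 hr, fluorescence.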

[13] = qHTS assay to identify small molecule agonists of the estrogen receptor beta (ER-beta) signaling pathway - cell viability counter screen (AID 1259380); note: nearly all actives have a fitted effect of over 30% in size
Outline: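 HEK293T ER-beta-UAS-bla; 2% CS-FBS; 6 hr pre-plate, 16 hr cpd at 37C/5% CO2; LiveBLAzer read first, then CellTiter-Glo 30 min RT, luminescence.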

[14] = qHTS assay to identify small molecule antagonists of the estrogen receptor beta (ER-beta) signaling pathway - cell viability counter screen (AID 1259382);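 note: HEK293T cells carrying ER-beta-UAS-bla reporter stimulated with estradiol; series mostly up to about 92 µM; nearly all actives have a fitted effect of over 55% in size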
Outline: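 Cells: ER-beta-UAS-bla HEK293T, 2,000/well, 2% CS-FBS, 6 hr settle. Cpd + E2 (1nM final), 16 hr, 37C/5% CO2. Bla FRET substrate 2 hr RT, then CellTiter-Glo 30 min RT, luminescence.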

[15] = biological target: Estrogen receptor (Homo sapiens) (UniProt P03372); experiment: qHTS assay to identify small molecule agonists of the estrogen receptor alpha (ER-alpha) signaling pathway in the presence of an antagonist (AID 1259383; calls by dose curve; note: nearly all actives have a fitted effect of over 15% in size; note: potency is the fitted concentration of half-maximal effect; for activation: top concentration of the series differs between compounds)
Outline: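 VM7Luc4E2, endog. ER-alpha + 4×ERE-luc; charcoal-stripped FBS, phenol red-free, 5 d; 24hr plating; +10.0nM ICI-182,780 (final); cpds 15 conc, 22hr, 37C/5% CO2; ONE-Glo luminescence.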

[16] = biological target: Androgen receptor (Homo sapiens) (UniProt P10275); experiment: qHTS assay to identify small molecule antagonists of the androgen receptor (AR) signaling pathway using the MDA cell line in the presence of 0.5 nM R1881 (AID 1259243); note: nearly all actives have a fitted effect of over 50% in size
Outline: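 Luciferase luminescence is the read-out: compounds are tested for suppressing 0.5 nM R1881-driven MMTV reporter activity in MDA-kb2 cells after 16 hr at 37C.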

[17] = qHTS assay to identify small molecule phospholipidosis (PLD) inducers (AID 1259344; active = well fitted curve in the direction sought with a large enough effect; an effect the other way counts as inactive or inconclusive)
Outline: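 Phospholipidosis is scored by imaging LipidTOX-stained pits in HepG2 cells exposed to compound for 24 h at 37 C; pit counts and integrated intensities per well and per cell serve as outputs.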

[18] = biological target: Androgen receptor (Homo sapiens) (UniProt P10275); experiment: qHTS assay to identify small molecule agonists of the androgen receptor (AR) signaling pathway in the presence of an antagonist (AID 1259381; calls by dose curve; note: nearly all actives have a fitted effect of over 15% in size)
Outline: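 MDA-kb2 cells, 3,000/well, rested 5hr at 37C/0% CO2 → nilutamide 3.0uM final or buffer → compounds, 15 conc. → 16hr at 37C → ONE-Glo, 30min RT → luminescence.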

[19] = qHTS assay to identify small molecule agonists or antagonists of the thyroid stimulating hormone receptor (TSHR) signaling pathway - wild type cell line counter screen (AID 1259384; calls by dose curve)
Outline: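 Counter screen in untransfected Hek293: compounds (15-point titration, triplicate) plus phosphodiesterase inhibitor Ro20-1724 added after 18 h plating; 30 min RT. Intracellular cAMP via competitive d2/cryptate immunoassay, 1 h incubation.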

[20] = biological target: Thyrotropin receptor (Homo sapiens) (UniProt P16473); experiment: qHTS assay to identify small molecule antagonists of the thyroid stimulating hormone receptor (TSHR) signaling pathway (AID 1259385; calls by dose curve; note: nearly all actives have a fitted effect of over 20% in size)
Outline: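 Antagonist mode: compound-treated TSHR-expressing HEK293 cells were stimulated with 1.5 ng/mL TSH (final) in presence of Ro20-1724 for 30 min at RT. HTRF cAMP detection after 1 h; each compound tested at 15 concentrations, triplicate.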

Measured: Potency

Chain of Thyrotropin receptor (Homo sapiens) (P16473 whole entry, looked up): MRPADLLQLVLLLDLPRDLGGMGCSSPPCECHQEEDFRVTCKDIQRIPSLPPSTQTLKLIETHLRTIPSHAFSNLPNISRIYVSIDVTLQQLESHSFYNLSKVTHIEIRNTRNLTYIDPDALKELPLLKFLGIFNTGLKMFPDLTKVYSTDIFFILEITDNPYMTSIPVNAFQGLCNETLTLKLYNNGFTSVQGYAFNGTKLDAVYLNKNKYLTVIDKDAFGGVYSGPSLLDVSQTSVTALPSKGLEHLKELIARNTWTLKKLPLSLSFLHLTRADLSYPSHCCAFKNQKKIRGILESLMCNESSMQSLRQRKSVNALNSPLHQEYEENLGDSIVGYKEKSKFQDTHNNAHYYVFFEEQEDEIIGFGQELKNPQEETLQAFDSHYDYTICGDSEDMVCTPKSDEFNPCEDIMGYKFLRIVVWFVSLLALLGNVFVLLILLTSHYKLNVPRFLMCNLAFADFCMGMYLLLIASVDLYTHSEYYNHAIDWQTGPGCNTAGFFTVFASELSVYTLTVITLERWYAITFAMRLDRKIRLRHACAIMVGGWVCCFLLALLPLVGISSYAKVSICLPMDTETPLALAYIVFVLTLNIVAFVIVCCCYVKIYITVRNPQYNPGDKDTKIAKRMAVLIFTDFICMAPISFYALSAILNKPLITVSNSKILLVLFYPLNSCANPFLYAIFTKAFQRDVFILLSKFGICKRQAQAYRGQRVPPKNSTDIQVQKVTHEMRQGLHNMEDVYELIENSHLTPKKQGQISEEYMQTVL
Chain of Estrogen receptor (Homo sapiens) (P03372 whole entry, looked up): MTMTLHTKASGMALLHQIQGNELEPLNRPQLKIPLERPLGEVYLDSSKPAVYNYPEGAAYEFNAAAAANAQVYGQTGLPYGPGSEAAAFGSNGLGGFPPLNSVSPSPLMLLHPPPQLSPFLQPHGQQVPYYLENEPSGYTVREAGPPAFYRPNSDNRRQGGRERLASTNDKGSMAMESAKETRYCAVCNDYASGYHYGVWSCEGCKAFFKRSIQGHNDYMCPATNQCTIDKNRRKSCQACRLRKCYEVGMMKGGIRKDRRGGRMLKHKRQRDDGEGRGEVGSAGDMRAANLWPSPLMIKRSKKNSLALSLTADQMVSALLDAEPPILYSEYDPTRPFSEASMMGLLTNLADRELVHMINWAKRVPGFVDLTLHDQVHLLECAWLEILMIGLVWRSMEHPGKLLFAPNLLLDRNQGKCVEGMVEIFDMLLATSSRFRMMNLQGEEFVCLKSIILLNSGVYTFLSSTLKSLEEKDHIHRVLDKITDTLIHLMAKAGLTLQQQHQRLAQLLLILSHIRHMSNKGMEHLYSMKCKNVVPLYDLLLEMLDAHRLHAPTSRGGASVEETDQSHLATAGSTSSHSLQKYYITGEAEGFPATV
Chain of Androgen receptor (Homo sapiens) (P10275 whole entry, looked up): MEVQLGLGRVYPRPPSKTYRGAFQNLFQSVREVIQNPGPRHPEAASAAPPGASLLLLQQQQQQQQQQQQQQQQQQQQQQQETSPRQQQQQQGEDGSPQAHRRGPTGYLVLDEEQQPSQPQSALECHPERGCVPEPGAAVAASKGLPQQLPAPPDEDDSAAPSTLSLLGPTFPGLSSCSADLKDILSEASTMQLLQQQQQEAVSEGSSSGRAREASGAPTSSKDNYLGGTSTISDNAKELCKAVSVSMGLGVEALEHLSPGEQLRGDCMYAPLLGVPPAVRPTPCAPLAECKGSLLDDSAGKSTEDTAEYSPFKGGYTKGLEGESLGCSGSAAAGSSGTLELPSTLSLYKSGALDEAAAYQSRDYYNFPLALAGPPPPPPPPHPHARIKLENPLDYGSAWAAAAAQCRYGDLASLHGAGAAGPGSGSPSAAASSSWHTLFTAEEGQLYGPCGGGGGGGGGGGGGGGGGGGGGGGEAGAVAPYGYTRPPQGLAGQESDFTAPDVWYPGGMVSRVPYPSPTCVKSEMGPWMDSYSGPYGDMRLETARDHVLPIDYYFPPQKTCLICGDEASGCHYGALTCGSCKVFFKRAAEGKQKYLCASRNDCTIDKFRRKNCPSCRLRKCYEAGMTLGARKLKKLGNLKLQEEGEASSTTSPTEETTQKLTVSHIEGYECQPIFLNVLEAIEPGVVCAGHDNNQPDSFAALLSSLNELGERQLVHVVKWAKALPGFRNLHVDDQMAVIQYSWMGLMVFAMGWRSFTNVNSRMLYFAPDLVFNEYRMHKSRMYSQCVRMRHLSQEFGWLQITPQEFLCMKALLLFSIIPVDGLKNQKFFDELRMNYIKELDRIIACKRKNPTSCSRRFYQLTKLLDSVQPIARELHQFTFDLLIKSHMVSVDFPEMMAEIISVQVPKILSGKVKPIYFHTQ
Chain of Estrogen receptor beta (Homo sapiens) (Q92731 whole entry, looked up): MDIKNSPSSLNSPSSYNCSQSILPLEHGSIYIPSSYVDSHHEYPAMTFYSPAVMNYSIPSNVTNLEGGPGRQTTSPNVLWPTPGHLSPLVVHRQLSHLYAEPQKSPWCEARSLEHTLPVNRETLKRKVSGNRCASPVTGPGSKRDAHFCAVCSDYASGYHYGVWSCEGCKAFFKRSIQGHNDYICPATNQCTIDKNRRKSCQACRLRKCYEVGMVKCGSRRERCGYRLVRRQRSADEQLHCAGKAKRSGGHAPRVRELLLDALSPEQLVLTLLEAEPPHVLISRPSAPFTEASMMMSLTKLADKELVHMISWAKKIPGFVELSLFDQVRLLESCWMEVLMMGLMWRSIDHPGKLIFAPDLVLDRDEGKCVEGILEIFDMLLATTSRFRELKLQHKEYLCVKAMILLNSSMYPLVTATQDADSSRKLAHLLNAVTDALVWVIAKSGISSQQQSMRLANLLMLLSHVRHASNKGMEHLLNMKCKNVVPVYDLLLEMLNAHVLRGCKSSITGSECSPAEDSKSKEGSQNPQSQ

CC(C)OP(=O)(CP(=O)(OC(C)C)OC(C)C)OC(C)C
inactive and 1.19 µM (active): [9]
not listed: [16] | [17] | [18] | [19] | [20]
inactive: all other assays above

COc1cc(OC)c(C(=O)CCCN2CCCC2)c(OC)c1
not listed: [3] | [10] | [11] | [13] | [15]
inactive: all other assays above

CC(=O)OCc1ccccc1
139 nM (active) and inactive: [15]
not listed: [17]
inactive: all other assays above

O=C(O)Cn1c(=O)n(Cc2ccc(Br)cc2F)c(=O)c2ccc(Cl)cc21
active: [6] 27.3 µM | [7] 21.7 µM
not listed: [13] | [17]
inactive: all other assays above

CCNc1ccccc1
not listed: [3] | [11] | [15] | [17]
inactive: all other assays above

CC(C)CC(=O)CC(C)CC(C)C (stereo unspecified)
not listed: [3] | [11] | [14] | [15] | [17]
inactive: all other assays above

CC(=O)OCCOC(C)=O
not listed: [11] | [14] | [16] | [17] | [18]
inactive: all other assays above

CCOC(=O)n1ccn(C)c1=S
not listed: [11] | [14] | [16] | [18]
inactive: all other assays above

C=CC(C)CCCC(C)(C)O (stereo unspecified)
54.4 µM (active) and inactive: [10]
not listed: [11] | [13] | [16] | [17] | [18]
inactive: all other assays above

CN/C(=C\[N+](=O)[O-])NCCSCc1csc(CN(C)C)n1
not listed: [3] | [11] | [15]
inactive: all other assays above

COc1ccc([N+](=O)[O-])cc1N
not listed: [11] | [16] | [17] | [18] | [19] | [20]
inactive: all other assays above

CCO[Si](CCC#N)(OCC)OCC
not listed: [11] | [16] | [17] | [18] | [19] | [20]
inactive: all other assays above

CC(C)OC(=O)COc1ccc(Cl)cc1Cl
not listed: [10] | [11] | [16] | [17] | [18]
inactive: all other assays above

O=C(O)c1cc2ccccc2cc1O
active: [4] 27.1 µM and 24.3 µM
not listed: [10] | [11] | [17]
inactive: all other assays above

NCCN1CCNCC1
not listed: [14] | [16] | [17] | [18]
inactive: all other assays above

CC(=O)OCc1ccco1
68.2 µM (active) and inactive: [7]
1.53 µM (active) and inactive: [9]
not listed: [16] | [17] | [18]
inactive: all other assays above

CCCCCCC=O
not listed: [10] | [11] | [16] | [17] | [18]
inactive: all other assays above

Cc1ccc([N+](=O)[O-])cc1S(=O)(=O)O
not listed: [11] | [13] | [17]
inactive: all other assays above
